The nature of test [1]: qHTS assay for environmental chemicals that activate the Aryl hydrocarbon Receptor (AhR) signaling pathway (AID 651777). Also: nearly all actives have a fitted effect of over 15% in size. Also: potency is read from the fitted curve at half-maximal effect. As to activation: % of control where 0% means no effect. The note with it: 1A2-DRE human hepatoma cells, luciferase, 24 h; activation: hits give high values. Summed up: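 1A2-DRE human hepatoma reporter line; 1,200 cells/well; cmpd or DMSO 24 h, 37 C/5% CO2; One-Glo 30 min RT; luciferase lum.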
On the technique in general: qHTS replaces the single test concentration by a dilution series.

Test [2] concerns the target Peroxisome proliferator-activated receptor alpha (Homo sapiens) (UniProt Q07869). The experiment in a line: qHTS assay for small molecule agonists of the peroxisome proliferator-activated receptor alpha (PPARalpha) signaling pathway (AID 651778). Also: % of control where 0% means no effect. The note with it: PathHunter PPARalpha complementation, chemiluminescence, 6 h; hits give high values. Summed up: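 Chemiluminescence from complemented enzyme reported PPARalpha activation in cells after 6 hr of compound treatment at 37 C. The detection reagent was incubated for 60 min at room temperature, and compounds were scored as agonists.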

The target of test [3] is Nuclear receptor ROR-gamma (Homo sapiens) (UniProt P51449). Nature of the test: qHTS assay for small molecule antagonists of the retinoid-related orphan receptor gamma (ROR-gamma) signaling pathway (AID 651802). Also: nearly all actives have a fitted effect of over 60% in size. Also: potency is read from the fitted curve at half-maximal effect. The essentials:
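Antagonism is scored as a fall in luminescence from a RORE-luciferase reporter in CHO cells expressing ROR under a TET-inducible promoter, measured 16hr after doxycycline induction in the presence of compound.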

Test [4] is described as follows: qHTS for compounds that reverse cellular toxicity of Amyloid beta (A-beta) peptide in yeast: LOPAC Validation Assay (AID 720559).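 Also: plate controls were DMSO for no effect and equimolar ferric chloride plus clioquinol rescue for full effect.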 The note with it: Potency: rescue of growth toxicity. Summed up:
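Here, A-beta-toxic yeast grow with test compounds at 30 C for 48 hr before optical density at 600 nm is recorded; data are normalized against DMSO and the FeCl3-clioquinol control.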

Test [5] deals with Arylsulfatase A (Homo sapiens) (UniProt P15289). The experiment in a line: qHTS screen for enhancers of Arylsulfatase A (ASA1): LOPAC Validation Assay (AID 720538). The essentials: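 Cell-based enhancement test: residual ASA activity in SV40-transformed I179S patient fibroblasts is measured by pNCS turnover (0.5mM final, 14h, room temperature) following 48h compound incubation; higher fluorescence indicates activation.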

“And” between values parts separate entries of the source, which are not always exact repeats. Equal values may be shown once. Inconclusive results are not listed. The source holds several records for some structures; these can differ, active in one and inactive in another. The source made the active and inactive calls. Calls follow the shape of the dose curve; as a rule, active = well fitted curve in the direction sought with a large enough effect; inconclusive = small, poorly fitted or top-dose-only effect, or another doubt; inactive = no such curve, though single readings can be large; an effect the other way counts as inactive or inconclusive.

This is an account of results in PubChem BioAssay (NCATS).

Chain of Nuclear receptor ROR-gamma (Homo sapiens) (P51449 whole entry, looked up): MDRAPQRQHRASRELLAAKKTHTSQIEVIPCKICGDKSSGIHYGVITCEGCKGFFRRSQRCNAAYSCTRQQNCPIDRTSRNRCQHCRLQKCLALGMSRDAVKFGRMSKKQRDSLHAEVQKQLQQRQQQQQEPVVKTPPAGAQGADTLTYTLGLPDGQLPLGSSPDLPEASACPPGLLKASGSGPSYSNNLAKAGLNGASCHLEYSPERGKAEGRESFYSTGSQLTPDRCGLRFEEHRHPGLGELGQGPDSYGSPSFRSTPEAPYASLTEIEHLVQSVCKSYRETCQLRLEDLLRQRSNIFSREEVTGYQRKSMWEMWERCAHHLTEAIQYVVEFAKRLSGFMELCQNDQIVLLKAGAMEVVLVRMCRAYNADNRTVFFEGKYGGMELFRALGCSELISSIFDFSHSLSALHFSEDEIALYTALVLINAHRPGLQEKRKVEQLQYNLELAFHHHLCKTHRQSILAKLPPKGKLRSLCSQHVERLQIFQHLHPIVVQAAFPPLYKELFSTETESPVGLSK
Chain of Peroxisome proliferator-activated receptor alpha (Homo sapiens) (Q07869 whole entry, looked up): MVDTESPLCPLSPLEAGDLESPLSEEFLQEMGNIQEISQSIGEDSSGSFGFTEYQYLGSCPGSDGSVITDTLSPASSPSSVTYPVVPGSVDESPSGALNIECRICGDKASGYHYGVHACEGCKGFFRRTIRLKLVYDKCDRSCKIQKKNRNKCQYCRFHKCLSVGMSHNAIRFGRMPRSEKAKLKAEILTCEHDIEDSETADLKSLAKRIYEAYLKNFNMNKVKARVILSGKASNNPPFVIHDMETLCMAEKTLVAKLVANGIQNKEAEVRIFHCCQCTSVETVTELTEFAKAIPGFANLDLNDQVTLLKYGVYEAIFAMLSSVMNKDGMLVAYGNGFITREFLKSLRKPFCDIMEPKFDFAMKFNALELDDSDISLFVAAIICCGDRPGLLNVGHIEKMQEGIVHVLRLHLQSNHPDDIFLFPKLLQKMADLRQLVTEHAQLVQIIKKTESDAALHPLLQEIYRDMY
Chain of Arylsulfatase A (Homo sapiens) (P15289 whole entry, looked up): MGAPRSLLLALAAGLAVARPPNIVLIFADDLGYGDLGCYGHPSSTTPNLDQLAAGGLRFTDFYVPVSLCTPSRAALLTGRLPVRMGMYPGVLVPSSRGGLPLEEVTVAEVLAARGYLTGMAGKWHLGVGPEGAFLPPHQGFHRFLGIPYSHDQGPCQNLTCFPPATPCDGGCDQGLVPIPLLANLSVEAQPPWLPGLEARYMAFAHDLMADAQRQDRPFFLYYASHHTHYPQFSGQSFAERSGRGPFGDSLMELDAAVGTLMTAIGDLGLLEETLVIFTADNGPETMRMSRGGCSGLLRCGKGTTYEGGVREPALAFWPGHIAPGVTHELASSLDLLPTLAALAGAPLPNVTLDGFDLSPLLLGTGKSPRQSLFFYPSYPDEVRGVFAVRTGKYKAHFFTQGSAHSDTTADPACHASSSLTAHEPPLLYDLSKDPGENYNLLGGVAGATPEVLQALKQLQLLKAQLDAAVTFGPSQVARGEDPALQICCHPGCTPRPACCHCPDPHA

Turning to `O=C1CN(/N=C/c2ccc([N+](=O)[O-])o2)C(=O)N1`, the activation in test [1] was 4.15% (inactive). Moreover, the max response in test [2] is -1.28% (inactive).

For `COc1cc(CNC(=O)CCCC/C=C/C(C)C)ccc1O`, the activation in test [1] is -0.69% (inactive) and 1.8% (inactive). Besides, the max response in test [2] is -1.35% (inactive) and 5.82% (inactive).

As to `COc1cc(/C=C/C(=O)CC(=O)/C=C/c2ccc(O)c(OC)c2)ccc1O`, in test [2], the max response was -5.38% (inactive).

For the compound `CN(C)CCC(c1ccc(Cl)cc1)c1ccccn1` (stereo not drawn), in test [1], the activation was -0.109% (inactive). Moreover, the max response in test [2] was -7.82% (inactive). Also, the Potency entry in test [3] and in test [4] was “inactive” in each case.

Turning to `O=C(O)/C=C\C(=O)O`, the max response in test [2] was -3.33% (inactive). Also, in test [3], the Potency entry is “inactive”.

As for `CCCOC(=O)c1ccc(O)cc1`, the activation in test [1] was 3.41% (inactive) and 2.32% (inactive). In addition, in test [2], the max response was 0.116% (inactive) and 2.06% (inactive) and -4.76% (inactive). For the same compound, the Potency result in test [3] was “inactive”.

Consider `CC1(C)S[C@@H]2[C@H](NC(=O)[C@H](N)c3ccccc3)C(=O)N2[C@H]1C(=O)O`, for which the activation in test [1] is 0.371% (inactive). In addition, the max response in test [2] was -1.69% (inactive).

Consider `O=C(OCc1ccccc1)c1ccccc1`, for which the max response in test [2] is -1.34% (inactive).

Regarding `O=C(O)c1ccccc1Nc1cccc(C(F)(F)F)c1`, the activation in test [1] was 0.429% (inactive).

As to `O=C(O)c1cc(O)c(O)c(O)c1`, the activation in test [1] is -0.689% (inactive). Further, the max response in test [2] was -13% (inactive). Besides, the Potency result in test [3] is “inactive”.

Consider `CN1[C@@H]2CC[C@H]1CC(OC(=O)C(CO)c1ccccc1)C2` (stereo partly drawn), for which the activation in test [1] was -1.81% (inactive).

Take `Nc1ccc(O)c([N+](=O)[O-])c1`: the activation in test [1] was 4.17% (inactive) and 0.649% (inactive). Further, the max response in test [2] is -1.01% (inactive) and 0.176% (inactive).

In the case of `C#C[C@]1(O)CC[C@H]2[C@@H]3CCc4cc(O)ccc4[C@H]3CC[C@@]21C`, the activation in test [1] is -0.528% (inactive) and -0.741% (inactive). For the same compound, the max response in test [2] is -1.9% (inactive) and -2.24% (inactive). Also, the Potency in test [3] was 33.5 µM (active).

In the case of `CN(C)c1ccc(C(=C2C=CC(=[N+](C)C)C=C2)c2ccccc2)cc1`, in test [2], the max response was -10.3% (inactive).

Take `Nc1cc(-c2ccncc2)c[nH]c1=O`: the activation in test [1] is -0.684% (inactive). Also, the max response in test [2] was -1.14% (inactive).

Regarding `S=c1[nH]c2ccccc2s1`, the max response in test [2] is -10.8% (inactive) and -7.19% (inactive). In addition, the Potency result in test [3] was “inactive”.

As to `CN(C)c1ccc(N=NS(=O)(=O)O)cc1`, the Potency in test [1] was 70.8 µM (active); in test [3], 5.96 µM (active). For the same compound, the activation in test [1] was 10.4% (inactive). Further, the max response in test [2] was -7.89% (inactive) and -1.86% (inactive).

In the case of `Nc1ccc([N+](=O)[O-])cc1O`, the activation in test [1] was 7.01% (inactive). Moreover, the max response in test [2] is -5.57% (inactive) and -3.71% (inactive). Also, the Potency entry in test [3] is “inactive”.

In the case of `C=CCCCCCCCCC(=O)O`, the activation in test [1] is 1.9% (inactive). For the same compound, the max response in test [2] is 3.91% (inactive).

As to `c1ccc2sc(SSc3nc4ccccc4s3)nc2c1`, the activation in test [1] was -0.44% (inactive) and 3.22% (inactive). Besides, the max response in test [2] was -2.43% (inactive) and -7.65% (inactive). Besides, the Potency result in test [3] is “inactive”.

`CN1CCC[C@H]1c1cccnc1`: in test [1], the activation was 0.841% (inactive) and 0.227% (inactive). In addition, the max response in test [2] was -3.15% (inactive) and -0.899% (inactive). The Potency result in test [4] was “inactive”.

Turning to `O=c1cc(-c2ccccc2)oc2ccccc12`, the Potency in test [1] is 50.1 µM (active) and 44.7 µM (active). Also, the max response in test [2] was 0.229% (inactive) and -0.923% (inactive).

For `Nc1nc2ccc([N+](=O)[O-])cc2s1`, in test [1], the activation was 8.89% (inactive). The max response in test [2] was -11% (inactive).

For `NCCO`, in test [1], the activation is -0.695% (inactive). Further, in test [2], the max response is -2.8% (inactive). For the same compound, in test [3], the Potency result was “inactive”.

Consider `O=S(=O)(c1cccc2c(I)cccc12)N1CCCNCC1`, for which the Potency entry in test [5] and in test [4] was “inactive” each time.

For `CN1CCc2cccc3c2C1Cc1ccc(O)c(O)c1-3` (stereo not drawn), the Potency entry in test [5] and in test [4] was “inactive” each time.

As for `O=C(O)[C@@H]1C[C@H](C(=O)O)N1`, the Potency result in test [5] and in test [4] was “inactive” in each case.

For the compound `O=[N+]([O-])c1ccc2c(c1)S(=O)(=O)C=C2`, the Potency result in test [5] and in test [4] was “inactive” each time.

As for `Brc1c(Br)c(Br)c2n[nH]nc2c1Br`, the Potency result in test [5] and in test [4] was “inactive” in each case.

Consider `O=Nc1ccc2oc(=O)ccc2c1`, for which the Potency result in test [5] and in test [4] was “inactive” in each case.

On to `C=CC(N)CCC(=O)O` (stereo not drawn), for which the Potency result in test [5] and in test [4] was “inactive” in each case.

Turning to `O=C1C(SCCO)=C(SCCO)C(=O)c2ccccc21`, the Potency result in test [5] and in test [4] was “inactive” each time.

In the case of `CN1C2CCC1CC(OC(=O)C(O)c1ccccc1)C2` (stereo not drawn), the Potency result in test [5] and in test [4] was “inactive” in each case.

With `CCc1c(C(=O)NCCc2ccc(N3CCCCC3)cc2)[nH]c2ccc(Cl)cc12`, the Potency entry in test [5] and in test [4] was “inactive” in each case.

For `CCOC(=O)C1=C(C)NC(C)=C(C(=O)OCC)C1c1c(F)c(F)c(F)c(F)c1F`, the Potency result in test [5] and in test [4] was “inactive” each time.

As to `CC12C(=O)OC(=O)C1(C)C1CCC2O1` (stereo not drawn), the Potency result in test [5] and in test [4] was “inactive” in each case.
